In PubChem BioAssay AID651871 (Sanford-Burnham Center for Chemical Genomics, 2012):
Values joined by “and” are separate entries in the source; they are usually repeats but may differ in a detail not shown here. Equal values may be shown once.

Test system: H9c2
Test: cardiomyocyte survival under oxidative or metabolic stress – cell-based, panel, H9c2 and HL-1, ATP luminescence, set 2, SAR follow-up (AID 651871);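 further: cells exposed to stressor for 2 h before ATP readout; reference of the scale not given here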
Settings: H9c2/HL-1 cardiomyocytes, 2-deoxyglucose stress, with 2-deoxyglucose; run 6, at 79 µM (top of the series)

SMILES	activity (protection/inhibition)
CCOC(=O)c1cccc(NC(=O)CNC(=O)c2cc(-c3cc(OC)c(OC)c(OC)c3)nc3ccccc23)c1	73.8%
COc1ccc2c(c1OC)C(=O)N1c3ccccc3C(=O)N(Cc3cccc(Cl)c3Cl)C21 (stereo not drawn)	104% and 66.4% and -6.1%
COc1ccc2nc(-c3cc(OC)c(OC)c(OC)c3)cc(C(=O)NCC(=O)Nc3ccc(C(C)=O)cc3)c2c1	91.5%
